Data as given in PubChem BioAssay (NCI).
Several values for one entry are separate records, joined by “and”; a condition that tells them apart may be missing. Equal entries are not always repeated. The panel holds about 83,000 compounds, 20% with a hit somewhere; the sample as a whole holds those more often.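 For each line, cells grew in 96-well plates with the test compound present at a single concentration for 48 hours.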 Unmarked numbers belong to inactive results. Activity calls are given as the source filed them. Rule for the calls: active = growth percent below 10; inactive = the rest.

What was measured:
Test in all cases: NCI-60 one-dose screen, 48 h (100 = growth as untreated, 0 = no growth, -100 = all killed)
Conditions in all cases: 10 µM unless noted
[1] = system: NCI-H23 lung
[2] = system: NCI-H226 lung
[3] = system: NCI-H322M lung
[4] = system: HOP-62 NSCLC
[5] = system: NCI-H460 lung
[6] = system: NCI-H522 lung
[7] = system: A549/ATCC NSCLC
[8] = system: 786-0 renal
[9] = system: COLO 205 colon
[10] = system: DU-145 prostate
[11] = system: K-562 leukemia
[12] = system: MALME-3M melanoma
[13] = system: MDA-MB-231 breast
[14] = system: RXF 393 renal
[15] = system: SF-268 CNS
[16] = system: SF-295 CNS
[17] = system: SF-539 CNS
[18] = system: UACC-257 melanoma
[19] = system: M14 melanoma
[20] = system: HOP-92 NSCLC

SMILES	growth [1] [%]	growth [2]	growth [3] [%]	growth [4]	growth [5]	growth [6]	growth [7]	growth [8]	growth [9]	growth [10]	growth [11]	growth [12] [%]	growth [13]	growth [14]	growth [15]	growth [16]	growth [17]	growth [18]	growth [19]	growth [20]
Clc1ccc(/C=N\N2CCCCCC2)cc1	97.8	93.8% and 125%	104	105% and 95.9%	108% and 119%	123% and 83.6%	94.2% and 104%	101% and 97.5%	124% and 130%	112% and 102%	87.7%	98	89.7% and 99.9%	92% and 119%	103% and 115%	96.4% and 95.9%	115% and 92%	104% and 109%	104% and 111%	
C=CCOc1ccc(/C=C2\SC(=S)N(CCc3ccc(O)cc3)C2=O)cc1	104	91.6%	95.2	106%	97.4%	11%	88.8%	100%		98.3%	62.1%	101	90.2%	114%	91.4%	91.1%	82.7%	92.6%	103%	-2.76% (active)
O=C1/C(=C/c2cn(-c3ccccc3)nc2-c2ccccc2)SC(=S)N1c1ccc(Cl)cc1	87.5	71.2%	64.8	52.7%	47.5%	83.7%	68.8%	85.5%		74.6%	63.8%	95.4	79.8%	88.4%	62.5%	44.6%	84.2%	89.8%	65.8%	43.3%
COc1ccc(C/C(C)=C(/c2ccc(OCCN3CCCC3)cc2)c2ccc(OC(=O)NCc3ccccc3)cc2)cc1	93.6	102%	92	91.9%	63.8%	92.6%	72.3%	69.8%		95%	1.16% (active)	83.6	101%	76.8%	86.5%	95.2%	82.5%	107%	-20.8% (active)	66.2%
CCCCCCCCCCCCCCCC(=O)O[C@@H]1[C@@H](O)[C@@H](O)C([C@H](NC(=O)[C@@H]2C[C@@H](CCC)CN2C)[C@H](C)Cl)O[C@@H]1SC (some centres not stated)	102	91.2%	97.8	101%	110%	130%	102%	91.8%		114%	100%	87.1	110%	106%	105%	104%	92%	105%	98.9%	118%
CCCCSc1ccc2nc(-c3ccc(OCCCN=C(N)N)cc3)cn2c1	63.7	72.3%	90.7	86.4%	43.7%	53.8%	83.8%	39.4%		73.4%	32.9%	23.2	51.2%	45.6%	50.9%	52.7%	9.52% (active)	85.7%	72.5%	43.1%
Fc1ccc(NC(c2ccc(F)cc2)C2CCN(CCCCc3ccccc3)CC2)cc1 (configuration not stated)	43.7	74.4%	60.9	71.4%	1.45% (active)	53.6%	52.3%	35.8%		19.3%	-29.1% (active)	32.6	6.83% (active)	10.9%	44.2%	34.6%	40.5%	60.7%	24.7%	29.1%
O=C(NCc1ccc(Cn2c(=O)sn(-c3ccc(Cl)cc3)c2=O)cc1)OCc1ccc2c(Cl)cc(Cl)c(O)c2n1	44.1	56.9%	45.7	38.3%	21.7%	68.8%	30.5%	55.8%		44.8%	29.8%	78.3	72%	25.8%	54.6%	18.2%	42.5%	78.1%	50.5%	64.7%
